# Experimental data taken from the supplement of paper PMC12494721.
# Where a name gives a salt, the structure may show the parent alone.
# Key:
# Details in all cases: incubation time: 27 h, anaerobic, 37 °C;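 for the amine columns active = adjusted P below 0.05 in both replicates with a change the same way and a mean fold change under 0.8 or over 1.25; inactive = the rest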
# [1] = test system: Clostridium sporogenes DSM 1664; experiment: growth (OD595) fold change vs plate DMSO controls (fold change (ratio)); higher = more growth
# Outline: (§1)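 Growth is the fold change relative to the median of plate DMSO controls. Readings came from anaerobic mGAM cultures in 96-well plates grown for 27 h at 37 °C and read at 595 nm. They were blank-subtracted, corrected for compound background with 20 µM compound solutions in water, and converted to OD with a calibration factor of 5. Values are means of 2 biological replicates, and fold changes above 1.5 were set to NA.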
# [2] = test system: Escherichia coli IAI1; experiment: as above
# Outline: as §1
# [3] = test system: Klebsiella aerogenes DSM 30053; experiment: as above
# Outline: as §1
# [4] = test system: Ruminococcus gnavus DSM 108212; experiment: as above
# Outline: as §1
# [5] = test system: Klebsiella aerogenes DSM 30053; experiment: fold change of Histamine concentration vs plate DMSO controls (fold change (ratio)); higher = more amine produced, active = hit call of the paper (significant change in both replicates, either direction)
# Outline: (§2)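 Amine values are fold changes relative to DMSO-only wells on the same plate. They derive from 27 h, 37 °C anaerobic mGAM cultures of four gut bacterial strains in 80 µL wells, dosed at 20 µM final, or 50 µM final for sweeteners. Extraction of the whole culture, LC–triple-quadrupole MS in dynamic MRM mode, external calibration curves and within-batch drift correction were used, with 2 biological replicates averaged.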
# [6] = test system: Clostridium sporogenes DSM 1664; experiment: fold change of Tryptamine concentration vs plate DMSO controls (fold change (ratio)); higher = more amine produced, active = hit call of the paper (significant change in both replicates, either direction)
# Outline: as §2
# [7] = test system: Ruminococcus gnavus DSM 108212; experiment: as above
# Outline: as §2
# [8] = test system: Escherichia coli IAI1; experiment: fold change of Putrescine concentration vs plate DMSO controls (fold change (ratio)); higher = more amine produced, active = hit call of the paper (significant change in both replicates, either direction)
# Outline: as §2
# [9] = test system: Klebsiella aerogenes DSM 30053; experiment: as above
# Outline: as §2
# [10] = test system: Escherichia coli IAI1; experiment: fold change of Cadaverine concentration vs plate DMSO controls (fold change (ratio)); higher = more amine produced, active = hit call of the paper (significant change in both replicates, either direction)
# Outline: as §2
# [11] = test system: Klebsiella aerogenes DSM 30053; experiment: as above
# Outline: as §2
# [12] = test system: Ruminococcus gnavus DSM 108212; experiment: fold change of 2-Phenylethylamine concentration vs plate DMSO controls (fold change (ratio)); higher = more amine produced, active = hit call of the paper (significant change in both replicates, either direction)
# Outline: as §2
Compound,growth [1],growth [2],growth [3],growth [4],fold change of Histamine concentration [5],fold change of Tryptamine concentration [6],fold change of Tryptamine concentration [7],fold change of Putrescine concentration [8],fold change of Putrescine concentration [9],fold change of Cadaverine concentration [10],fold change of Cadaverine concentration [11],fold change of 2-Phenylethylamine concentration [12]
OC[C@@H](O)[C@@H](O[C@H]1O[C@H](CO)[C@@H](O)[C@H](O)[C@H]1O)[C@H](O)[C@@H](O)CO [Maltitol] (50 µM),1,0.988,1.02,0.976,1 (inactive),1.01 (inactive),0.988 (inactive),1.05 (inactive),1.02 (inactive),1.04 (inactive),1.01 (inactive),0.941 (inactive)
CN(C)CCC(c1ccc(Cl)cc1)c1ccccn1 (stereo not given) [Chlorpheniramine maleate] (20 µM),0.73,0.712,0.719,0.699,0.983 (inactive),1.05 (inactive),1.03 (inactive),0.846 (inactive),0.989 (inactive),1.43 (active),1 (inactive),1.02 (inactive)
CSc1ccc2c(c1)N(CCC1CCCCN1C)c1ccccc1S2 (stereo not given) [Thioridazine hydrochloride] (20 µM),1.15,1.03,1.01,1.25,0.936 (inactive),1.12 (inactive),0.808 (inactive),1.04 (inactive),0.948 (inactive),1.1 (inactive),1.02 (inactive),0.941 (inactive)
CCOC(=O)C1=C(C)NC(C)=C(C(=O)OCC)C1c1ccccc1/C=C/C(=O)OC(C)(C)C [Lacidipine] (20 µM),1.03,0.928,0.929,1.12,1.13 (inactive),0.849 (inactive),0.944 (inactive),0.962 (inactive),1.03 (inactive),1.01 (inactive),0.979 (inactive),0.955 (inactive)
CN(C(=O)CN(CCO)CC(=O)N(C)C(C)(C)Cc1ccccc1)C(C)(C)Cc1ccccc1 [Oxethazaine] (20 µM),1.23,1.05,1,0.384,0.971 (inactive),0.918 (inactive),0.602 (active),1.1 (inactive),1 (inactive),1.01 (inactive),0.988 (inactive),0.728 (active)
CCCCOC(=O)c1ccc(O)cc1 [Butylparaben] (20 µM),1.09,0.963,0.965,1.01,1.01 (inactive),0.984 (inactive),0.964 (inactive),0.939 (inactive),0.968 (inactive),1.04 (inactive),0.984 (inactive),0.953 (inactive)
CNCCCC12CCC(c3ccccc31)c1ccccc12 [Maprotiline hydrochloride] (20 µM),1.03,1.01,0.999,1.09,0.982 (inactive),0.973 (inactive),0.913 (inactive),1.02 (inactive),1.01 (inactive),1.03 (inactive),1.01 (inactive),0.884 (inactive)
O=C(CO)[C@@H](O)[C@H](O)[C@H](O)CO [D(-) Fructose] (50 µM),1.01,1.02,0.988,0.986,0.994 (inactive),0.929 (inactive),0.925 (inactive),1.04 (inactive),0.987 (inactive),1.07 (inactive),0.981 (inactive),0.919 (inactive)
CCOc1nc2cccc(C(=O)O)c2n1Cc1ccc(-c2ccccc2-c2nnn[nH]2)cc1 [Candesartan] (20 µM),1.16,0.982,1.01,1.19,0.965 (inactive),1.04 (inactive),0.975 (inactive),0.981 (inactive),1 (inactive),1.03 (inactive),1.01 (inactive),0.947 (inactive)
COc1cc(NS(=O)(=O)c2ccc(N)cc2)ncn1 [Sulfamonomethoxine] (20 µM),1.06,0.996,0.978,1.09,1.11 (inactive),0.982 (inactive),0.944 (inactive),0.911 (inactive),1.02 (inactive),1.03 (inactive),0.991 (inactive),0.915 (inactive)
O=c1[nH]cnc2c1ncn2[C@@H]1O[C@H](CO)[C@@H](O)[C@H]1O [Inosine] (20 µM),0.976,1.01,1.01,0.919,1.01 (inactive),1.06 (inactive),0.997 (inactive),1.02 (inactive),1.02 (inactive),1.01 (inactive),0.997 (inactive),0.963 (inactive)
Cc1ccc(-c2cc(C(F)(F)F)nn2-c2ccc(S(N)(=O)=O)cc2)cc1 [Celecoxib] (20 µM),0.912,1.03,1,1.11,1.09 (inactive),0.967 (inactive),0.927 (inactive),1.03 (inactive),0.991 (inactive),1.06 (inactive),0.99 (inactive),0.87 (inactive)
C[C@]12CCC(=O)C=C1CC[C@@H]1[C@@H]2C(=O)C[C@@]2(C)[C@H]1CC[C@]2(O)C(=O)CO [Cortisone] (20 µM),1.15,0.978,1,1.23,0.991 (inactive),0.974 (inactive),1.01 (inactive),1 (inactive),1 (inactive),0.994 (inactive),1.01 (inactive),1.03 (inactive)
CC(C)C(=O)Nc1ccc([N+](=O)[O-])c(C(F)(F)F)c1 [Flutamide] (20 µM),0.955,1,0.938,1.32,1.02 (inactive),0.961 (inactive),1 (inactive),0.977 (inactive),1.01 (inactive),0.982 (inactive),0.981 (inactive),1.02 (inactive)
CC(C)OC(=O)CCC/C=C\C[C@@H]1[C@@H](CC[C@@H](O)CCc2ccccc2)[C@H](O)C[C@@H]1O [Latanoprost] (20 µM),0.975,1,0.984,1.44,1.11 (inactive),0.828 (inactive),0.542 (active),0.928 (inactive),1.04 (inactive),0.939 (inactive),1 (inactive),0.649 (inactive)
CSc1nc2cc(Cl)c(Oc3cccc(Cl)c3Cl)cc2[nH]1 [Triclabendazole] (20 µM),0.189,1.07,0.985,0.767,1.04 (inactive),0.0552 (active),0.514 (active),0.907 (inactive),0.984 (inactive),1.01 (inactive),1.04 (inactive),0.671 (inactive)
CCc1oc2ccccc2c1C(=O)c1cc(I)c(O)c(I)c1 [Benziodarone] (20 µM),0.283,0.975,1.01,0.707,1.03 (inactive),0.0565 (active),0.468 (active),1.03 (inactive),1.01 (inactive),1.05 (inactive),1.01 (inactive),0.489 (inactive)
O=c1[nH]c(=O)n([C@H]2C[C@H](O)[C@@H](CO)O2)cc1F [Floxuridine] (20 µM),0.467,0.882,0.907,1.41,0.675 (active),0.514 (inactive),0.748 (active),0.593 (active),0.903 (inactive),0.889 (inactive),1.02 (inactive),0.884 (inactive)
CN(C)CCOC(c1ccc(Cl)cc1)c1ccccn1 (stereo not given) [Carbinoxamine maleate salt] (20 µM),1.2,1.01,0.985,0.88,1.04 (inactive),0.981 (inactive),1.05 (inactive),0.966 (inactive),1.02 (inactive),0.974 (inactive),1 (inactive),1.1 (inactive)
CC(C)Cn1cnc2c(N)nc3ccccc3c21 [Imiquimod] (20 µM),1.1,0.977,1.02,0.323,0.998 (inactive),0.888 (inactive),0.149 (active),0.988 (inactive),1.02 (inactive),1.04 (inactive),1 (inactive),0.162 (active)
Cc1ncc([N+](=O)[O-])n1CC(O)CCl (stereo not given) [Ornidazole] (20 µM),0.007,0.984,1.04,0.0518,0.885 (inactive),0.00845 (active),0.0747 (active),0.976 (inactive),0.986 (inactive),0.962 (inactive),1.02 (inactive),0.0499 (active)
COc1cc(C)nc(-n2nc(C)cc2OC)n1 [Epirizole] (20 µM),0.918,0.98,1,0.89,1.02 (inactive),1.04 (inactive),0.971 (inactive),0.949 (inactive),1.02 (inactive),1.01 (inactive),1.02 (inactive),1.02 (inactive)
CN[C@H]1CC[C@@H](c2ccc(Cl)c(Cl)c2)c2ccccc21 [Sertraline] (20 µM),1.13,1.01,1.02,0.975,0.995 (inactive),1.01 (inactive),0.902 (inactive),1.03 (inactive),1 (inactive),1.1 (inactive),0.996 (inactive),1.02 (inactive)
COC(=O)Nc1nc2cc([S+]([O-])c3ccccc3)ccc2[nH]1 (stereo not given) [Oxfendazole] (20 µM),0.943,1.04,1.01,0.99,1.01 (inactive),1.01 (inactive),1.04 (inactive),0.99 (inactive),1.04 (inactive),0.981 (inactive),1.04 (inactive),0.999 (inactive)
CO/N=C(\C(=O)N[C@@H]1C(=O)N2C(C(=O)O)=C(COC(N)=O)CS[C@H]12)c1ccco1 [Cefuroxime sodium salt] (20 µM),0,0.0568,0.796,0.229,1.1 (inactive),0.031 (active),0.0602 (active),0.84 (inactive),1.03 (inactive),1.98 (active),1.07 (inactive),0.0618 (active)
